Data published in PubChem BioAssay (NCI).
Where “and” joins values, the source holds several entries; their conditions need not be identical. Equal values may be shown once. About 83,000 compounds went through this panel and 20% of them were active in at least one assay; those are over-represented in the sample as a whole.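 96-well plates, one dose, 48 hours. Percent growth reported; active if below 10.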 Calls of active or inactive are those of the source. Where a SMILES comes first, the peptide text is derived from it. The star is where a group is joined. Trt = c1ccc(C(c2ccccc2)(c2ccccc2)*)cc1; Cbz = O=C(OCc1ccccc1)*

System: NCI-H522 lung
Assay: NCI-60 one-dose screen, 48 h (100 = growth as untreated, 0 = no growth, -100 = all killed)
Details: 10 µM unless noted

SMILES	growth
O=C(Nc1cccc(Br)c1)Oc1ccc(Cl)c2cccnc12	-56.5% [100 µM] (active)
CN(C)c1ccc(/C=N/N=C(\C#N)[S][Sn]([Cl])([c]2ccccc2)[c]2ccccc2)cc1	-81.4% (active)
NC(=S)N/N=C\c1nccc2c(C(F)(F)C(F)(F)C(F)(F)F)cccc12	-20.7% (active)
O=C1c2ccccc2C(=O)c2sc(Nc3cccc(Cl)c3)nc21	-32% (active)
O[C@H]1[C@H]2c3cc4c(cc3CN3CCC(=C[C@@H]1O)[C@H]23)OCO4	25% (inactive)
Nc1ncnc2c1ncn2C1OC(CO)C(O)C1O (stereo not drawn)	106% (inactive) and -20.2% (active) and 110% (inactive)
CCOc1ccc(-c2nc3ccc(-c4nc5ccc(N6CCN(C)CC6)cc5[nH]4)cc3[nH]2)cc1	-65.5% (active)
O=C1c2cccnc2-c2nccc3c2c1nc1cc(Br)ccc13	-60.8% (active) and -66% (active)
Nc1ccc(SSc2ccc(N)cc2)cc1	84.1% (inactive)
Cc1ccc2nc(C[n+]3ccc4ccccc4c3)ccc2c1	47.1% (inactive)
CN(C)CCOc1ccc2c(c1)C(=O)/C(=C\c1ncc([N+](=O)[O-])n1C)C2	-59.8% (active)
N#CSCc1c(Cl)cccc1Cl	43.8% (inactive)
COC(=O)C(CSC(c1ccccc1)(c1ccccc1)c1ccccc1)NC(=O)C(CC(N)=O)NC(=O)OCc1ccccc1 (stereo not drawn) (Cbz-Asn-Cys(Trt)-OMe; configuration not given here)	51.5% (inactive)
